PLK1 PBD block: inhibitors of human PLK1 polo-box domain binding | P53350 | Plk1 PBD binding of FITC phosphopeptide, fluorescence polarization | Potency, µM, actives largely listed as inhibitors | 2.8% of 360,000 active | AID 720504; also: series mostly up to about 57 µM; nearly all actives have a fitted effect of over 65% in size
Tau fluor cs: counter-screen for tau fibril formation inhibitors | tau K18 P301L Alexa594 fluorescence, heparin fibrillization | Potency, µM (doses to about 57.7 µM) | 0.93% of 280,000 active | AID 1463; also: nearly all actives have a fitted effect of over 55% in size
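Human tau K18 P301L (15 uM unlabeled, 0.24 uM Alexa 594-labeled) in 100 mM sodium acetate pH 7 with 20 uM heparin, 6 hr at 37 C. ThT 30 uM added, 1 hr ambient; Alexa 594 FP and total fluorescence read at 555/632 nm.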
VDR inh: vitamin D3 receptor (human) inhibition | VDR-SRC2-3 peptide fluorescence polarization, 2 h | P11473 | Potency, µM, hits mostly inhibitors | 0.93% of 400,000 active
Target sequence (P11473 whole entry, looked up): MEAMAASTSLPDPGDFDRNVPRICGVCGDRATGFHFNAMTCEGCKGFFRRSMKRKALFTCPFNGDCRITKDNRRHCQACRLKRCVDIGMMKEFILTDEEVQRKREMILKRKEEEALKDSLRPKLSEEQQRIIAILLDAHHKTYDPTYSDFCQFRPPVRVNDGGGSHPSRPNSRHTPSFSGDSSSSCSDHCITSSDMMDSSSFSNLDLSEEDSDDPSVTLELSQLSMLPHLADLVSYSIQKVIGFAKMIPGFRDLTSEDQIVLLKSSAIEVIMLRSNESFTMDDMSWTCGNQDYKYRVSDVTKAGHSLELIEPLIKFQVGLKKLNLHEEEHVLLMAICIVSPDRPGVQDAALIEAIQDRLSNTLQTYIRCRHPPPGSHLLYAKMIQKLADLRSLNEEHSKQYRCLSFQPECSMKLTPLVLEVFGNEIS
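FP read-out; VDR + SRC2-3 coactivator peptide; 23 nl compound by pintool; 2 h RT incubation; reagents held at 4 deg C, protected from light.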
Tau fibril FP: tau fibrillization inhibition (FP). K18 P301L tau heparin fibrillization, Alexa594 FP, 6 h. Potency, µM (titrated, usually from 57.7 µM), usual class: inhibitors. P10636. 0.39% of 280,000 active. AID 1468; also: nearly all actives have a fitted effect of over 55% in size
Target sequence (P10636 561-689 P618L limits assumed): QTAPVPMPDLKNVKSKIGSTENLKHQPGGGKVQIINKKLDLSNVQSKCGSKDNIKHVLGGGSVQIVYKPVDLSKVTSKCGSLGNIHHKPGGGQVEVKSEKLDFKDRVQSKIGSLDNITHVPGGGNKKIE
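Read-out: fluorescence polarization of Alexa 594-labeled tau (0.24 uM), 555 nm excitation, 632 nm emission. Mixtures held 15 uM unlabeled K18 P301L, compound and 20 uM heparin, pH 7 acetate buffer, incubated 6 hr at 37 C.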
Tau fibril ThT: tau fibrillization inhibition (ThT binding). P10636. Potency, µM (titrated, usually from 57.4 µM), usual class: inhibitors. recombinant tau K18 P301L, heparin-induced fibrillization, ThT fluorescence. 2.1% of 270,000 active; also: nearly all actives have a fitted effect of over 55% in size
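ThT emission at 510 nm, taken 1 hr after adding 30 uM dye, quantifies aggregates formed when 20 uM heparin acts on human tau K18 P301L for 6 hr at 37 C.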
Sfp inh: Sfp phosphopantetheinyl transferase inhibition | Q9F4F7 | Biochemical Sfp PPTase activity, qHTS | Potency, µM, usual class: inhibitors | 3.5% of 310,000 active | AID 1490;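 also: the enzyme is Sfp with the accession as filed and its product quenches rhodamine fluorescence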
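Fluorescence-quenching assay with 15 nM Sfp, 5 uM rhodamine-CoA and 12.5 uM BHQ-2-labelled ybbR peptide in pH 7.6 Hepes/MgCl2 buffer. Enzyme was pre-incubated with compound for 15 min at room temperature. Rate was taken from the 30-min fluorescence change (525/598 nm).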
Large screens that a line does not name were inactive; [ ] = remark or other dose. A selection: hits, their analogues and other compounds. The true share with any hit is near 6%. Calls follow the shape of the dose curve; as a rule, active = well fitted curve in the direction sought with a large enough effect; inconclusive = small, poorly fitted or top-dose-only effect, or another doubt; inactive = no such curve, though single readings can be large; an effect the other way counts as inactive or inconclusive.

CC(C)(C)c1ccc(C(=O)Nn2c(CCC(=O)O)ccc2-c2cccs2)cc1	Sfp inh 56µM
CC1(C)C(=O)C=CC(=O)C(C)(C)C(=O)C=CC(=O)C(C)(C)C2=CC=C(O2)C(C)(C)C(=O)C=CC1=O	PLK1 PBD block 6µM, VDR inh inconclusive (no result: Tau fluor cs, Tau fibril FP, Tau fibril ThT, Sfp inh)
CC(=O)Nc1c(S(=O)(=O)c2ccccc2)c2nc3ccccc3nc2n1Cc1ccccc1	Tau fluor cs inconclusive, Tau fibril ThT inconclusive
COc1ccc(C(=O)NCCn2cc(SCC(=O)Nc3ccc(C)cc3)c3ccccc32)cc1	Tau fluor cs inconclusive, Tau fibril ThT inconclusive (no result: PLK1 PBD block, Sfp inh)
Cn1c(NC(=S)Nc2ccccc2)nc2ccccc21	PLK1 PBD block 24µM, VDR inh inconclusive, Tau fibril ThT inconclusive
c1coc(-c2nn3c(Cn4nnc5ccccc54)nnc3s2)c1	PLK1 PBD block 26.7µM, VDR inh inconclusive, Sfp inh 44.7µM
CC(C)CN(CCCNC(=O)c1cc(=O)[nH]c2ccc(S(=O)(=O)N3CCCCCC3)cc12)CC(C)C	none (no result: PLK1 PBD block, Sfp inh)
O=C(Nc1ccc(Cl)c([N+](=O)[O-])c1)ONC1=NCCCCC1	PLK1 PBD block 27µM
C=CCN1C(=O)CSC1=Nc1ccc(O)cc1	none
COc1ccc(NC(=O)CN2C(=O)CCn3nc(-c4cccn4C)cc32)cc1	none (no result: PLK1 PBD block, Sfp inh)
COc1ccc(C(=O)c2oc3ccc(OC)cc3c2N)cc1	Tau fluor cs 14µM[quencher], Tau fibril ThT 11µM
CCN(CC)C(=O)CSc1nc(-c2ccccc2)cc(-c2ccc(OC)cc2)c1C#N	Tau fibril ThT inconclusive (no result: PLK1 PBD block, Sfp inh)
O=[N+]([O-])c1ccc2nc(/C=C/c3ccc(Cl)cc3)[nH]c2c1	Tau fluor cs inconclusive, Tau fibril ThT 13µM
CNc1ccc2c3c(cccc13)C(=O)N(C)C2=O	PLK1 PBD block 3µM (no result: Tau fluor cs, Tau fibril FP, Tau fibril ThT)
Cc1ccc(O)c(N=CC2=C(O)c3ccccc3C2=O)c1	PLK1 PBD block inconclusive, Tau fluor cs inconclusive, Tau fibril FP inconclusive, Tau fibril ThT 25µM
CSc1nc(-c2ccc(Cl)cc2Cl)[nH]c(=O)c1C#N	PLK1 PBD block inconclusive
COC(=O)CSc1nc2ccccc2nc1SCC(=O)OC	Sfp inh 50.1µM
C[C@H](NC(=O)c1[nH]cnc1C(=O)Nc1ccc(CNC(=O)OC(C)(C)C)cc1)C(=O)OC(C)(C)C	PLK1 PBD block 21µM, Tau fluor cs inconclusive, VDR inh inconclusive, Tau fibril FP inconclusive
O=C(Nc1cccc(Cl)c1)N1CCN2C(=O)c3ccccc3C12c1ccccc1 (stereo not drawn)	PLK1 PBD block 12µM, Tau fluor cs inconclusive, Tau fibril FP inconclusive
CC(=O)c1ccc(-n2c(CCC(=O)O)ccc2-c2ccccc2)cc1	none (no result: Tau fluor cs, Tau fibril FP, Tau fibril ThT)
Cc1cc(N2C(=O)C(O)=C(C(=O)c3cc4ccccc4o3)C2c2cccc(Br)c2)no1 (stereo not drawn)	PLK1 PBD block 27µM, VDR inh inconclusive (no result: Tau fluor cs, Tau fibril FP, Tau fibril ThT)
CC(C)c1ccc(NC(=O)C2CCCCN2S(=O)(=O)c2ccccc2)cc1 (stereo not drawn)	none (no result: Tau fluor cs, Tau fibril FP, Tau fibril ThT, Sfp inh)
CCC(=O)NC(c1ccc(C)cc1)c1cc(Cl)c2cccnc2c1O (stereo not drawn)	none (no result: PLK1 PBD block, Tau fluor cs, Tau fibril FP, Tau fibril ThT, Sfp inh)
CCOc1ccc(C(=O)CCC(=O)N(CC)CC(=O)NCc2cccs2)cc1	none (no result: Tau fluor cs, Tau fibril FP, Tau fibril ThT, Sfp inh)
Cc1ccc(CNC(=O)c2nn(C)c3c2CS(=O)(=O)c2ccccc2-3)cc1	PLK1 PBD block 29.9µM
[O-]c1c[n+](-c2ccc(-[n+]3cc([O-])on3)cc2)no1	VDR inh inconclusive, Tau fibril ThT inconclusive, Sfp inh 56.2µM
COc1ccccc1N1C(=O)CC(Sc2ncccc2C(=O)O)C1=O (stereo not drawn)	none
CCOc1ccc(CCNC(=O)CCc2c(C)nc3c4c(C)cc(C)nc4nn3c2C)cc1	Tau fibril FP inconclusive, Tau fibril ThT inconclusive (no result: PLK1 PBD block, Sfp inh)
O=C(Nc1nc2cc3c(cc2s1)OCCO3)c1ccc(N2C(=O)CCC2=O)cc1	Sfp inh 14.1µM (no result: Tau fibril ThT)
C[C@H]1COc2cccc(N3CCC[C@H]3CO)c2S(=O)(=O)N1	none (no result: Tau fluor cs, VDR inh, Tau fibril FP, Tau fibril ThT, Sfp inh)
CCN(CC)C(=O)Cn1c(=O)n(-c2ccc(C)c(C)c2)c(=O)c2c3c(sc21)CCCCC3	none (no result: PLK1 PBD block, Sfp inh)
O=C(NN1C(=O)C2C(C1=O)C1C=CC2C12CC2)c1ccncc1 (stereo not drawn)	Tau fluor cs inconclusive, Tau fibril FP inconclusive, Tau fibril ThT 10µM
Cc1nn(-c2ccccc2)c2[nH]c(=O)c(CNc3ccc(N4CCOCC4)cc3)cc12	PLK1 PBD block 3µM, Tau fluor cs inconclusive, Tau fibril FP inconclusive, Tau fibril ThT 18µM, Sfp inh 45µM
O=C(Cn1cc(CNC(=O)C2CCCCC2)nn1)Nc1cc(C(F)(F)F)ccc1Cl	none (no result: PLK1 PBD block, Tau fluor cs, Tau fibril FP, Tau fibril ThT, Sfp inh)

Assay outcomes (PubChem BioAssay)
